Measurements from ChEMBL document CHEMBL3988442, “University of Dundee, Small-Polar-MMV Screening Library” (2021).
Screen size: about 85,000 compounds; about 440 (0.52%) showed an effect of 50% or more. The entries come from a sample that favours strong results as a whole.

Experiment: In vitro enzyme assay to detect hydrolysis of chlorophenol red-beta-D-[…] directly proportional to the number of Toxoplasma stably expressing beta-galactosidase
Type: functional, organism-based, Toxoplasma gondii
Set-up: scale not given: in the data most compounds retested in dose-response had high values

Row | Structure (SMILES) | Percent Effect (50 µM) | Percent Effect (10 µM)
1 | NCCC(=O)Nc1ccccc1 | 99.48% | 
2 | COCC1CN(Cc2ccc(C)s2)Cc2nnn(C)c21.O=C(O)C(F)(F)F (configuration not stated) |  | 3.713%
3 | Cn1cnc2c1CCN(Cc1cccc(C(N)=O)c1)C2 |  | 1.729%
4 | CCCOc1ccc(Cl)cc1CNc1ncnc2oc(C)nc12 |  | 57.15%
5 | CCc1ncc(C(=O)N2CCOCC2CC(=O)c2ccccc2)s1 (configuration not stated) |  | 3.663%
6 | CCCc1cc(C(=O)N2CCOC(C(F)(F)F)C2)no1 (configuration not stated) | -10.86% | 
7 | CCNC(=O)[C@@H]1C[C@H](N)CN1c1cc(C(F)(F)F)nc(N2CCCC2)n1 |  | 3.581%
8 | N#Cc1ccnc(SCc2ccncc2)c1 | 30.75% | 
9 | CCC1=NC(SCC(=O)c2ccc(C)cc2)c2cc(CC)sc2N1 (configuration not stated) |  | 65.66%
10 | COc1ccc(C(=O)CNC(=O)c2nc(Cl)sc2C(C)C)cc1 |  | 18.25%
11 | Cn1cc(C(O)CN)cn1 (configuration not stated) | 1.018% | 
12 | CSCc1ccc(C(=O)N2CC(CC(N)=O)C2)cc1 | -6.52% | 
13 | CN(C)S(=O)(=O)CCCN1CCC2(CCCNC2=O)C1 (configuration not stated) | 25.69% | 
14 | C=C/C=c1\c(=C/C)oc2c(NCc3ccccc3)nc(C)nc12 |  | 54.55%
15 | CC1c2ncc(COc3cccnc3)n2CCN1C(=O)C1=CCCC1.O=C(O)C(F)(F)F (configuration not stated) |  | 10.52%
16 | CCn1nc(C)c2nnn(CC(=O)Nc3ccc(C)cc3)c(=O)c21 |  | 5.455%

Row | Structure (SMILES) | Percent Effect (50 µM) | Percent Effect (10 µM)
17 | CCNC(=O)C(C)N (configuration not stated) | -4.292% | 
18 | CNCC(=O)Nc1ccc(C)cc1C(=O)N(C)C | -7.454% | 
19 | COc1ncccc1-c1cccc(C#N)n1 | 5.499% | 
20 | Cc1ocnc1CNC(=O)c1ccc(Br)cn1 | 1.589% | 
21 | Cn1cc(N2CC3(CCN(Cc4nccs4)CC3)OCC2=O)cn1.O=C(O)C(F)(F)F |  | 66.73%
22 | N[C@H]1CC[C@@H](n2cc(Br)cn2)CC1 | 5.491% | 
23 | CCn1cc(CN(C)S(=O)(=O)c2cnn(C)c2)cn1 |  | 10.44%
24 | CCCC(=O)N(C)Cc1cccc(OC(C)C)c1 |  | 0.05359%
25 | Cn1cc(CN2C[C@@H]3COC[C@H](C(=O)Nc4cccnc4)[C@@H]3C2)cn1.O=C(O)C(F)(F)F.O=C(O)C(F)(F)F |  | 79.48%
26 | NCC(=O)N1CCCC(CCc2ccc(F)c(F)c2)C1 (configuration not stated) | 39.41% | 
27 | CC(c1ccccc1)n1c(SCC(=O)O)nnc1-c1ccccc1Cl (configuration not stated) |  | -2.501%
28 | O=C(NCc1cccnc1)c1ccc(C(F)(F)F)nc1 | 2.561% | 
29 | CC(C)c1cc(=O)[nH]c(-n2nc(C3CC3)cc2N)n1 |  | 94.68%
30 | Cc1cccc(OCCN2CCN(Cc3noc(C)n3)CC2)c1 |  | -13.55%
31 | Cc1nc2cc(C3CCN(Cc4cccc(F)c4F)C3)nn2c(O)c1C.O=C(O)CC(O)(CC(=O)O)C(=O)O (configuration not stated) |  | 49.65%
32 | Cc1cc(C)nc(NC(=O)C(C)C)n1 | 3.231% | 
